# What was measured:
# [1] = target: Sphingosine kinase 1 (Homo sapiens) (UniProt Q9NYA1); conditions: at 1 µM;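 also: mean SPHK1 inhibition value reported from the GSK PKIS kinase panel screen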
# [2] = target: T1, Sphingosine kinase 2 (Homo sapiens) (UniProt Q9NRA0); conditions: at 0.1 µM
# T1 sequence (whole entry): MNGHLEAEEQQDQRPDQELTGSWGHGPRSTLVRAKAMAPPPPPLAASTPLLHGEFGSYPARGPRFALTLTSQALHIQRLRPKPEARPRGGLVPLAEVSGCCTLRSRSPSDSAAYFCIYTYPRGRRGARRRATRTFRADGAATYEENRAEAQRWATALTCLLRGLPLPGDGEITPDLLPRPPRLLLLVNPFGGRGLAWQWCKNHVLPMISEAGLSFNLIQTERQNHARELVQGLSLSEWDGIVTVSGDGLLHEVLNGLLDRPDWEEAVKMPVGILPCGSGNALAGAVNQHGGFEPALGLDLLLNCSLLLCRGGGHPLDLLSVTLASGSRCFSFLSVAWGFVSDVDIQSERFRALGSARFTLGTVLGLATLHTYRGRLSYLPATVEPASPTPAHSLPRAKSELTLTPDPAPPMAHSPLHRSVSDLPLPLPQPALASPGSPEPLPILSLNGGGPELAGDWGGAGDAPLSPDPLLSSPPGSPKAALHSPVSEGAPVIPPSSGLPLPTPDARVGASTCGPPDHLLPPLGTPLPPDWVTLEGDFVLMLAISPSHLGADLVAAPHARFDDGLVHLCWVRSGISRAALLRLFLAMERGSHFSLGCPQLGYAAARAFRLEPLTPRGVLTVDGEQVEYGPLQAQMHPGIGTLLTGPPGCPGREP
# [3] = target: T1, Sphingosine kinase 2 (Homo sapiens); conditions: at 1 µM
# [4] = target: Casein kinase II subunit alpha (Homo sapiens) (UniProt P68400); conditions: at 0.1 µM
# [5] = target: Casein kinase II subunit alpha (Homo sapiens) (UniProt P68400); conditions: at 1 µM
# [6] = target: T2, Inhibitor of nuclear factor kappa-B kinase subunit alpha (Homo sapiens) (UniProt O15111); conditions: at 0.1 µM
# T2 sequence (whole entry): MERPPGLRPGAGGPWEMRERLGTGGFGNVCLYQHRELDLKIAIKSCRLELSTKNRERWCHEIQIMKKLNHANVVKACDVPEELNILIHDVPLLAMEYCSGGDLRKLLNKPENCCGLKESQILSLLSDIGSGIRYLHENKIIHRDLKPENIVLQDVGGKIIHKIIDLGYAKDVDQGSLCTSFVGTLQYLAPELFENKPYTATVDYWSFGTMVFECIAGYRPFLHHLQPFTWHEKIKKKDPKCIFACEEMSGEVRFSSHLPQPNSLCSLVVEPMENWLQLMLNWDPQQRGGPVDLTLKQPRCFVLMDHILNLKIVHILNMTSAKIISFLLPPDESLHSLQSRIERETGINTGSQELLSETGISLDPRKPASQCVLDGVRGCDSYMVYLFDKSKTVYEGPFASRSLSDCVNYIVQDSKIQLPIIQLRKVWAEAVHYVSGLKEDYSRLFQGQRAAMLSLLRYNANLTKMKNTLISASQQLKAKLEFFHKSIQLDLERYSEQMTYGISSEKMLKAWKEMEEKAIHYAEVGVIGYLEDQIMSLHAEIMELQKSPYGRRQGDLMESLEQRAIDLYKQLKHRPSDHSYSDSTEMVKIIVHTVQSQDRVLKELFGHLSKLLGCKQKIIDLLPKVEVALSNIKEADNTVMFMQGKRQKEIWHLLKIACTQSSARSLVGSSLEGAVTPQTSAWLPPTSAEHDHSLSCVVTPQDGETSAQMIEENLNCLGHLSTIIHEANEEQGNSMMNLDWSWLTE
# [7] = target: T3, Inhibitor of nuclear factor kappa-B kinase subunit beta (Homo sapiens) (UniProt O14920); conditions: at 0.1 µM
# T3 sequence (whole entry): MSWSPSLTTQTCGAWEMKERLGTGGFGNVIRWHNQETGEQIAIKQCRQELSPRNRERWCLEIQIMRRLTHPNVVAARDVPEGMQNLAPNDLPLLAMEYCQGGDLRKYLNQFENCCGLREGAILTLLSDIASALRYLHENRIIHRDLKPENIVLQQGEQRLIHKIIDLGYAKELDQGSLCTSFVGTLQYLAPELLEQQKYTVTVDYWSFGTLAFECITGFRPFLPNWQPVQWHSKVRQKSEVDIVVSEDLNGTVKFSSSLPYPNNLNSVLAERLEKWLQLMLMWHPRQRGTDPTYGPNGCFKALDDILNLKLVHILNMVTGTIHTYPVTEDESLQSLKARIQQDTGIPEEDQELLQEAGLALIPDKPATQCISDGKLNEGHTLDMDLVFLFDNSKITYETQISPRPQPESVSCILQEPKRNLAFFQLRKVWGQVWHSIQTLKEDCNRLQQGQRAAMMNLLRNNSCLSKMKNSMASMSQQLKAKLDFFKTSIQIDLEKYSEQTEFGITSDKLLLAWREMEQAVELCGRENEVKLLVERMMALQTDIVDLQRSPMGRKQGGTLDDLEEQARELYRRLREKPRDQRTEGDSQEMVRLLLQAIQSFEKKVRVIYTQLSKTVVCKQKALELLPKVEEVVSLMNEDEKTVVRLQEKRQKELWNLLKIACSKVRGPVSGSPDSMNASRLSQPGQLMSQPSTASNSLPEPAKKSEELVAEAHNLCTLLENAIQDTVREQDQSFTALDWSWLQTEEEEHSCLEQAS
# [8] = target: T3, Inhibitor of nuclear factor kappa-B kinase subunit beta (Homo sapiens); conditions: at 1 µM
# [9] = target: T4, Inhibitor of nuclear factor kappa-B kinase subunit epsilon (Homo sapiens) (UniProt Q14164); conditions: at 0.1 µM
# T4 sequence (whole entry): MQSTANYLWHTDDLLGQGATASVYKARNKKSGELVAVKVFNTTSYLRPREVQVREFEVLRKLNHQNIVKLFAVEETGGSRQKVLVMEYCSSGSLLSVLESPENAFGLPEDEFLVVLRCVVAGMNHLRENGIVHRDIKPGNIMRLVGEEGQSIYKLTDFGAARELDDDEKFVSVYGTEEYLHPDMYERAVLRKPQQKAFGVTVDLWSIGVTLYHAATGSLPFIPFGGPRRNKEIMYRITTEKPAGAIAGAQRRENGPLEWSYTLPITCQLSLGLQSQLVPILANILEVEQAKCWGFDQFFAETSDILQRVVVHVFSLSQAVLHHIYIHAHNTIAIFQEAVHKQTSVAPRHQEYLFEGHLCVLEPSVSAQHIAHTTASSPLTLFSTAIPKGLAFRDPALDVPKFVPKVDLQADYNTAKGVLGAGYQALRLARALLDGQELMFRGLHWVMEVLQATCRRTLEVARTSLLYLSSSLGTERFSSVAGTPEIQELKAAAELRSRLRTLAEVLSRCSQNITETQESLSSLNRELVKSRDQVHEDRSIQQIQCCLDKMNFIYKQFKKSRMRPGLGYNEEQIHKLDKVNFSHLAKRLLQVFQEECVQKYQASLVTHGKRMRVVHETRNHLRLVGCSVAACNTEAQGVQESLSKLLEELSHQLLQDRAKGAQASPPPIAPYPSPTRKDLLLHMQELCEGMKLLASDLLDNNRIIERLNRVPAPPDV
# [10] = target: T4, Inhibitor of nuclear factor kappa-B kinase subunit epsilon (Homo sapiens); conditions: at 1 µM
# [11] = target: T5, Serine/threonine-protein kinase Nek1 (Homo sapiens) (UniProt Q96PY6); conditions: at 0.1 µM
# T5 sequence (whole entry): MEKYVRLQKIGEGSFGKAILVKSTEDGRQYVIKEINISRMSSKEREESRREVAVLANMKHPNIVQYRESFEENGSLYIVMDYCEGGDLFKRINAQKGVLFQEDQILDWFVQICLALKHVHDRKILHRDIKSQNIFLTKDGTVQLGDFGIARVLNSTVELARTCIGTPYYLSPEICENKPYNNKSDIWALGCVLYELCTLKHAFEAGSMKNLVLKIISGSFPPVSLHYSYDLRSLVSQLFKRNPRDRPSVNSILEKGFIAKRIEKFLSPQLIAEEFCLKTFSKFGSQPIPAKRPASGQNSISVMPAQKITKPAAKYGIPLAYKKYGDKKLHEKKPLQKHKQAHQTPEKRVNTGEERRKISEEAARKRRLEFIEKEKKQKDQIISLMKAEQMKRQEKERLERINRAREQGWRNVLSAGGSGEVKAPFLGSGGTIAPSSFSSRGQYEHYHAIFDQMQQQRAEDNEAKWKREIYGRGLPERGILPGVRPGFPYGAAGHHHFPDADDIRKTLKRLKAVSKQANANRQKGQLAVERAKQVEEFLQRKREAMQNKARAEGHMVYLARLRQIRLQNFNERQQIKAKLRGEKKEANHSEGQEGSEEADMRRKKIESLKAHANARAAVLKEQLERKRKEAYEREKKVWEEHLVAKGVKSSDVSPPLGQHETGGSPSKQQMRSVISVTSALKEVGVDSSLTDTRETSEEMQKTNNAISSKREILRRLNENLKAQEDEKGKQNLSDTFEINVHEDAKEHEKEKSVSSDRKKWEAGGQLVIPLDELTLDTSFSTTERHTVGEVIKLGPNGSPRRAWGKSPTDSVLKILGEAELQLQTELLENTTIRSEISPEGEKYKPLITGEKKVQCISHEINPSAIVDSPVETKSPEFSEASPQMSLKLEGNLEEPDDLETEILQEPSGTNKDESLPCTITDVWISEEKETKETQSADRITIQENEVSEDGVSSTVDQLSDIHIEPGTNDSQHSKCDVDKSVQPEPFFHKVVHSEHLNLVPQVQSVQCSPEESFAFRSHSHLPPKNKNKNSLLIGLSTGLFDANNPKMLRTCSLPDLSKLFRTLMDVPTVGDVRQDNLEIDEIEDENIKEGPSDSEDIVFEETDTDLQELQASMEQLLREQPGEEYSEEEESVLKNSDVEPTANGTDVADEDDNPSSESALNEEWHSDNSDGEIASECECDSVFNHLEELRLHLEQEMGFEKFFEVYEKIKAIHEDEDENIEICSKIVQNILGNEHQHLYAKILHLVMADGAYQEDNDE
# [12] = target: T5, Serine/threonine-protein kinase Nek1 (Homo sapiens); conditions: at 1 µM
# [13] = target: T6, Serine/threonine-protein kinase Nek2 (Homo sapiens) (UniProt P51955); conditions: at 0.1 µM
# T6 sequence (whole entry): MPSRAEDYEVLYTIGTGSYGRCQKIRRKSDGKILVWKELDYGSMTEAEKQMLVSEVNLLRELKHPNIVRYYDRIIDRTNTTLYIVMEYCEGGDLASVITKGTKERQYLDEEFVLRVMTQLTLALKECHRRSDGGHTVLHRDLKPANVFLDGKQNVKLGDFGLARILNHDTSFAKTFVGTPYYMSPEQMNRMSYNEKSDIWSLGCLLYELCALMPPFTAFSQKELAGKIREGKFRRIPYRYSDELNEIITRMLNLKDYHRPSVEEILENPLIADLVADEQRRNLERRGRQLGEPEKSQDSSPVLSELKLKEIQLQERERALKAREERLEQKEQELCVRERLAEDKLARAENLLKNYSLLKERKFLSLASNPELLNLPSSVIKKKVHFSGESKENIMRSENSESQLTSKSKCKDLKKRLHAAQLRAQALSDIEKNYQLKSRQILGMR
# [14] = target: T6, Serine/threonine-protein kinase Nek2 (Homo sapiens); conditions: at 1 µM
# [15] = target: Serine/threonine-protein kinase Nek6 (Homo sapiens) (UniProt Q9HC98); conditions: at 0.1 µM
# [16] = target: Serine/threonine-protein kinase Nek6 (Homo sapiens) (UniProt Q9HC98); conditions: at 1 µM
# [17] = target: Serine/threonine-protein kinase Nek7 (Homo sapiens) (UniProt Q8TDX7); conditions: at 0.1 µM
# [18] = target: Serine/threonine-protein kinase Nek7 (Homo sapiens) (UniProt Q8TDX7); conditions: at 1 µM
# [19] = target: T7, Serine/threonine-protein kinase Nek9 (Homo sapiens) (UniProt Q8TD19); conditions: at 0.1 µM;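 also: reported value is the mean percent inhibition of NEK9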
# T7 sequence (whole entry): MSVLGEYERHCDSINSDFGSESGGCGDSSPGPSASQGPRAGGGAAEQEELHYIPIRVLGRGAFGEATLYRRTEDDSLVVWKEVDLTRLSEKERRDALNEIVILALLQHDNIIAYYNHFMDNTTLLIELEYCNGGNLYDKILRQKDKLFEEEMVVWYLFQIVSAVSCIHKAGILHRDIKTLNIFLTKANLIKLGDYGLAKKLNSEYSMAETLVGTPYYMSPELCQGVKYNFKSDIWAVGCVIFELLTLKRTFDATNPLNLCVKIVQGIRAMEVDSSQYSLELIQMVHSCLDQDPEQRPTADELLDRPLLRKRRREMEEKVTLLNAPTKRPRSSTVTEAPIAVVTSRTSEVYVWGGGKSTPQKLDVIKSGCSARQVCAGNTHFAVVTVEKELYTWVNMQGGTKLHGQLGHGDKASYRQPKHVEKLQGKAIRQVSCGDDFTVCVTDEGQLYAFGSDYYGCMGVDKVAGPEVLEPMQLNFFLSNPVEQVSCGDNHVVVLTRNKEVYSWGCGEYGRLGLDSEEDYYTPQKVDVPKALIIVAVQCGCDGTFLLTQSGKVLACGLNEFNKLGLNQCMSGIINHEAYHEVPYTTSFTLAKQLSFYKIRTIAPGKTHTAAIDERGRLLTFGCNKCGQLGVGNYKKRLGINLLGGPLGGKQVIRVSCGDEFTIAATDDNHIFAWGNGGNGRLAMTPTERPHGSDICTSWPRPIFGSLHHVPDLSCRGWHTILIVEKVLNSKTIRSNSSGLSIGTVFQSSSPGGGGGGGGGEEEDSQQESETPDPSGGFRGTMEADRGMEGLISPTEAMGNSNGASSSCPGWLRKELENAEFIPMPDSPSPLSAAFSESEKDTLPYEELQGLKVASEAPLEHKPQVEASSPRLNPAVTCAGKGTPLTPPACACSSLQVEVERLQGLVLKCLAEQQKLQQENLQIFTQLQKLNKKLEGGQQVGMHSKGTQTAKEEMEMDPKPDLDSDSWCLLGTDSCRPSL
# [20] = target: T2, Inhibitor of nuclear factor kappa-B kinase subunit alpha (Homo sapiens); conditions: at 1 µM
# Serine/threonine-protein kinase Nek7 (Homo sapiens), sequence (Q8TDX7 whole entry, looked up): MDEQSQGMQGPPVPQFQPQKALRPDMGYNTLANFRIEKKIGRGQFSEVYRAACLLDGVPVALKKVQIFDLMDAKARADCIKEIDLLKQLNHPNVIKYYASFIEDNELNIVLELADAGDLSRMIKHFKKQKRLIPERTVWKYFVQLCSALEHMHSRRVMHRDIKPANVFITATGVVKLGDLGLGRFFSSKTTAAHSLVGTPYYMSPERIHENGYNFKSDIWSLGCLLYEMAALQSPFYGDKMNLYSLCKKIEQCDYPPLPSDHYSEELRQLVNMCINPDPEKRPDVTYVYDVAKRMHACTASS
# Serine/threonine-protein kinase Nek6 (Homo sapiens), sequence (Q9HC98 whole entry): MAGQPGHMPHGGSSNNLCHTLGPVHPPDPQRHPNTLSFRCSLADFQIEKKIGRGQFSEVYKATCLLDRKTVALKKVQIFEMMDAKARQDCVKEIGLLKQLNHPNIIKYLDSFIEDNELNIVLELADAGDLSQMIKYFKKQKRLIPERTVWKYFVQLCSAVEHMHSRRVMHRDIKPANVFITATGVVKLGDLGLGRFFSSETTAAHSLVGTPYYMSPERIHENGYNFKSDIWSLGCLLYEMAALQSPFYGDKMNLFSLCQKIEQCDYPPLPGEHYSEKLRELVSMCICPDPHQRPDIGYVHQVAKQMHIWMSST
# Casein kinase II subunit alpha (Homo sapiens), sequence (P68400 whole entry, looked up): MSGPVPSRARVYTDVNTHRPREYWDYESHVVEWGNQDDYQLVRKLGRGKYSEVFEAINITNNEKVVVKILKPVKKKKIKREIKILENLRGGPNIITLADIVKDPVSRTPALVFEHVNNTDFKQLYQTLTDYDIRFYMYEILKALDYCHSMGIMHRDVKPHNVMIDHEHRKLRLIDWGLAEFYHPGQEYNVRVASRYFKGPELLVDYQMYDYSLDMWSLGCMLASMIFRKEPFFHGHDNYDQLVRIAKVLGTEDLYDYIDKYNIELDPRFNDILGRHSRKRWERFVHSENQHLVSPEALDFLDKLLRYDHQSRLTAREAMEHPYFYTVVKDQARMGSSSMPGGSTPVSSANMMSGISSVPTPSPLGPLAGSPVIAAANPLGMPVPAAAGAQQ
# Sphingosine kinase 1 (Homo sapiens), sequence (Q9NYA1 whole entry): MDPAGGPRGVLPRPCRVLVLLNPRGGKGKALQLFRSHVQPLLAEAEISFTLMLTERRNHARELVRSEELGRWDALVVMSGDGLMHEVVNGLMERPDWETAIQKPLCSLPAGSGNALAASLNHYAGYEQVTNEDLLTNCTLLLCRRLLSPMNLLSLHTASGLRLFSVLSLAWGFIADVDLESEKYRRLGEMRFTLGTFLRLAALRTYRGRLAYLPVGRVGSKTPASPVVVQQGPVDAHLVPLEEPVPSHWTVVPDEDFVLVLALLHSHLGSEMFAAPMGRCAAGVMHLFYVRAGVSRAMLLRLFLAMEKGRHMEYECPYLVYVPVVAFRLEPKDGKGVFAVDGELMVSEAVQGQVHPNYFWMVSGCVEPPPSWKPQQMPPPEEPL
SMILES,inhibition [1] [%],inhibition [2] [%],inhibition [3] [%],inhibition [4] [%],inhibition [5] [%],inhibition [6] [%],inhibition [7] [%],inhibition [8] [%],inhibition [9] [%],inhibition [10] [%],inhibition [11] [%],inhibition [12] [%],inhibition [13] [%],inhibition [14] [%],inhibition [15] [%],inhibition [16] [%],inhibition [17] [%],inhibition [18] [%],inhibition [19] [%],inhibition [20] [%]
NC(=O)c1ccc(-c2nc(-c3ccccn3)c(-c3ccc4c(c3)OCO4)[nH]2)cc1,-3.93,-0.17,-0.84,2.1,4.61,7.62,3.19,3.61,3.15,4.06,1.34,3.26,2.44,2.69,2.04,4.68,2.26,1.68,6.53,
O=C(Nc1n[nH]c2nc(-c3ccco3)c(Br)cc12)C1CC1,-1.04,0.57,0.07,-0.1,-1.87,-4.07,1.61,2.38,3.19,3.64,2.9,1.85,4.03,3.85,3.21,0.56,4.18,3.03,1.02,-2.15
